# Reference: the supplement of paper PMC10941209
# System: HFF
# Experiment: cell viability relative to DMSO control; higher = less cytotoxic
# Conditions: 1 µM; 72 h
# Protocol: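 Single-dose cytotoxicity screen of the MMV Pandemic Response Box at 1 uM on human foreskin fibroblasts (HFF), 72 h at 37 C. Viability measured by MTT (OD 550 nm) and normalised to the DMSO control (% survival).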
row,SMILES,cell viability
1,CCNC(=O)Nc1cc(-c2ccccc2)c(-c2cncc(C(=O)O)c2)cn1,63.8%
2,O=C(O)c1cc(-c2ccccc2)nc2ccccc12,70.7%
3,O=C(CC1Sc2ncnn2C1=O)Nc1ccc(Br)cc1 (stereo not given),59.7%
4,O=S(=O)(Nc1ccc(O)cc1)c1cccc2cccnc12,66.5%
5,CCOC(=O)N1CCN(c2ccc(Cl)cc2)CC1,64%
6,O=C(Nc1nnc(-c2ccc(Cl)cc2)o1)c1ccc(F)cc1,65.9%
7,CCc1nc2ccc(Cl)cn2c1C(=O)NCc1ccc(N2CCC(c3ccc(OC(F)(F)F)cc3)CC2)cc1,63.2%
8,COCCn1cnc2c(O)nc(Nc3ccccc3)nc21,61%
9,CC(C)C(=O)N[C@H]1[C@H]([C@H](O)[C@H](O)CO)OC(C(=O)O)=C[C@@H]1N=[N+]=[N-],56.6%
10,C[C@H]1COc2c(N3CCN(C)CC3)c(F)cc3c(=O)c(C(=O)O)cn1c23,66%
11,O[C@@](Cn1cnnn1)(c1ccc(F)cc1F)C(F)(F)c1ccc(-c2ccc(OCC(F)(F)F)cc2)cn1,58.9%
12,Cc1cc(NS(=O)(=O)c2ccc(-c3ccc(F)cc3F)cc2)no1,69.4%
13,Cn1cc(NC(=O)c2cc(NC(=O)c3ccc(/C=C/c4cnc5ccccc5c4)cc3)cn2C)cc1C(=O)NCCN1CCOCC1,69.2%
14,O=C(Nc1cccc(C2=NCCN2)c1)c1ccc(-c2ccc(C(=O)Nc3cccc(C4=NCCN4)c3)cc2)cc1,63.4%
15,CCc1cc(CCCOc2c(C)cc(-c3noc(C(F)(F)F)n3)cc2C)on1,69.3%
16,Cc1cc(-c2ccccc2)c(C(=O)C(=O)Nc2ccc(N3CCN(c4ncc(F)cn4)CC3)cc2)n1C,76.8%
17,CN(C/C=C/C#CC(C)(C)C)Cc1cccc2ccccc12,64.9%
18,CC(=O)NC[C@H]1CN(c2ccc(N3CCSCC3)c(F)c2)C(=O)O1,67.2%
19,O=C(Nc1ccccc1C(=O)O)c1cccc(Oc2ccccc2)c1,67.4%
20,NC(=O)c1nccn([C@@H]2O[C@H](CO)[C@@H](O)[C@H]2O)c1=O,72.5%

row,SMILES,cell viability
1,O=C(Nc1ncc(Cc2cccc3ccccc23)s1)C1CCCCC1,58.6%
2,Clc1cc(Cl)c2c(c1)CCc1ccccc1C2n1ccnc1 (stereo not given),80.7%
3,CCCCCCCCCN1C[C@@H](O)[C@H](O)[C@@H](O)[C@@H]1CO,84.2%
4,O=C(NO)C1(CS(=O)(=O)c2ccc(Oc3ccc(Cl)cc3)cc2)CCOCC1,72.6%
5,Clc1cccc(-c2nnc(-c3ccccc3)o2)c1,64.1%
6,O=C(c1cc(O)nc2ccccc12)N1CCN(c2ccccc2)CC1,67%
7,C[C@H]1[C@@H](c2cccc(C(F)(F)F)c2)OC(=O)N1C(=O)NCc1cncc2ccccc12,70%
8,Cn1c2ccccc2c(=O)c2c(O)cccc21,65.8%
9,N#Cc1c(F)c(Cl)c(NCc2ccccc2)c(C#N)c1F,66.6%
10,O=C(c1ccccc1)N1CCN(c2ccccc2NC(=O)C(Cl)(Cl)Cl)CC1,65%
11,CCCCN1C[C@H](O)[C@@H](O)[C@H](O)[C@H]1CO,63.2%
12,Cc1oncc1C(=O)Nc1ccc(C(F)(F)F)cc1,65.7%
13,O=c1ccc2ncc(=O)n3c2n1CC3CN1CCC(NCc2cc3c(cn2)OCCC3)CC1 (stereo not given),60%
14,O=C(O)C(Cc1c[nH]c2ccccc12)N1C(=O)c2ccccc2C1=O (stereo not given),68.5%
15,CCCCSc1nc(N)c2[nH]c(=O)c(=O)n(Cc3ccccc3)c2n1,67.5%
16,CSc1ccc2c(c1)C(N1CCN(C)CC1)Cc1ccccc1S2 (stereo not given),65%
17,O=C(/C=C\n1cnc(-c2cc(C(F)(F)F)cc(C(F)(F)F)c2)n1)NNc1ccccn1,62%
18,N#CCN1C(=O)COc2cc(F)c(N3C(=O)c4ccccc4C3=O)cc21,63.5%
19,CCc1ccc(C2CC(C(F)(F)F)n3ncc(C(=O)NCc4ccc(OC)cc4)c3N2)cc1 (stereo not given),76.2%
20,CC[C@@]1(O)C(=O)OCc2c1cc1n(c2=O)Cc2cc3c(CN(C)C)c(O)ccc3nc2-1,50.1%
